Source: PubChem
The list is not random: actives were taken first. Their share in the collection is about 31%.
CYP2C9 inhib: blockers of cytochrome P450 2C9 activity – biochemical, luminescence, ADME assay, primary screen. CYP2C9 Supersomes, luciferin-H conversion. inhibition, % at 5 µM. 96,000 tested, 20% active. AID 777, 2007;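 active means blocking of liver enzyme CYP2C9 beyond about 50% at 5 µM, limit read from the data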
CYP2C19 act: human CYP2C19 activators, primary screen, biochemical, luminescence; Cytochrome P450 2C19 (Homo sapiens), P33261; recombinant CYP2C19, luciferin-H EGE luminescence; hits give high values; 0 = fully inhibited enzyme, 1 = untreated enzyme; activation factor at 5 µM; 96,000 tested, under 10 active; AID 1025, 2008;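 active means activation factor of at least 2 at 5 µM in the primary screen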;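 further: 0 = wells with 2.5 mM tranylcypromine and 1 = vehicle-only wells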
CYP2C9 activ: human CYP2C9 activators, primary screen, biochemical, luminescence; recombinant CYP2C9, luciferin-H conversion; hits give high values; factor 1 = untreated enzyme, 0 = blocked; activation factor at 5 µM; 96,000 tested, 1.4% active; AID 1024, 2008;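 active means activation factor of 2 or more for CYP2C9 at a 5 µM dose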;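 further: 0 = sulfaphenazole-blocked wells and 1 = vehicle-only wells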
PLAP act: PLAP enzyme activators, biochemical, luminescence, HTS; Alkaline phosphatase, placental type (Homo sapiens), P05187; purified PLAP enzyme, luminescent substrate read-out; hits give high values; activation fold at 20 µM; 96,000 tested, 1.2% active; AID 696, 2007; in the data active means activation fold above about 2
CYP2C19 inh: blockers of cytochrome P450 2C19 activity – biochemical, luminescence, ADME assay, primary screen; P33261; CYP2C19 Supersomes, luciferin-H EGE luminescence, 30 min; inhibition, % at 5 µM; 96,000 tested, 21% active;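 active means CYP2C19 inhibition above a set limit at 5 µM in the primary screen, cut at about 50% in these data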;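 further: plate controls were negative control wells for no effect and 2.5 mM tranylcypromine positive control for full effect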
An asterisk follows results filed as active; / = not tested or not shown.

SMILES | CYP2C9 inhib | CYP2C19 act | CYP2C9 activ | PLAP act | CYP2C19 inh
COc1ccc(COCC(O)CN2CC(C)OC(C)C2)cc1OC (stereo not given) | 14 | 1 | 0.9 | 1.1 | -1
O=C(CN(C(=O)CCC(=O)Nc1nccs1)c1ccc2c(c1)OCCO2)NCc1ccco1 | 16 | 0.6 | 0.8 | 1 | 44
Cc1ccccc1NS(=O)(=O)c1cc(C(=O)NCCC2=CCCCC2)ccc1C | 12 | 1.1 | 0.9 | 1.1 | -8
COc1ccccc1NC(=O)c1nn(-c2ccc(F)c(F)c2)ccc1=O | -30 | 1.1 | 1.3 | 1.1 | -12
CC(=O)c1ccc(NC(=O)CCNS(=O)(=O)c2cccc3nonc23)cc1 | -6 | 0.5 | 1.1 | 0.9 | 49
CC1(C)Cc2c(C#N)c(N3CCN(C(=O)c4ccccc4)CC3)nc(Cc3ccccc3)c2CO1 | 98* | 0.5 | 0 | 1.7 | 48
COc1ccc(/C=N/NC(=O)c2nc(Cl)c(Cl)c(N)c2Cl)cc1COc1ccc(F)cc1F | 67* | 0.5 | 0.3 | 1.1 | 46
CCOC(=O)N1CCN(C(=O)CC(=O)Nc2ccc3nc4n(c(=O)c3c2)CCCCC4)CC1 | 69* | 0.9 | 0.3 | 1.6 | 14
Cc1nc(NCC2CCCO2)c2nnn(Cc3ccccc3Cl)c2n1 (stereo not given) | -117 | 0.4 | 2.2* | 1 | 56*
CC(=O)Nc1cc(C(=O)c2ccccc2)ccc1N1CCOCC1 | 12 | 0.7 | 0.9 | 1.3 | 31
CC(C)(C)NC(=O)NC(=O)CSc1ncc(C(F)(F)F)cc1Cl | -6 | 1 | 1.1 | 0.9 | 4
Cn1c(=O)cc(SCC(=O)NCc2ccco2)c2ccccc21 | -38 | 1 | 1.4 | 1 | 4
COC(=O)c1ccccc1NC(=O)CSc1nc2ccccc2c(=O)[nH]1 | 59* | 0.7 | 0.4 | 1.1 | 28
Cn1c(O)c(C(C#N)=C2N=c3ccccc3=N2)c2ccccc21 | -87 | 0.8 | 1.9 | 0.8 | 18
Cc1occc1-c1nnc(SCC(=O)Nc2ccccc2N2CCCCC2)n1C | 28 | 0.5 | 0.7 | 1.4 | 45
CSc1nc(C)cc(-n2ccc(=O)[nH]c2=O)n1 | -26 | 1.2 | 1.3 | 1 | -20
CCOCc1nnc(NC(=O)CSc2ccccc2)s1 | 51* | 0.5 | 0.5 | 0.9 | 49
CCOC(=O)c1sc(NC(=O)CSc2nc3c(cc2C#N)CCCCCC3)c(C#N)c1C | 68* | 0.8 | 0.3 | 1.3 | 16
Cc1cc(C)c(-c2cc(NC(=O)CSc3nncn3C)n(-c3ccccc3)n2)cc1C | 11 | 1 | 0.9 | 1.6 | 5
C=CCn1c(=N)c(C(=O)OC)cc2c(=O)n3cccc(C)c3nc21 | 25 | 1 | 0.7 | 0.8 | 1
O=C(O)c1ccc(CN(c2ccccn2)S(=O)(=O)c2ccccc2)cc1 | -5 | 1 | 1 | 0.9 | 0
C=CCn1c(SCC(=O)NC(=O)NCC(C)C)nnc1C1CCCCC1 | 4 | 0.4 | 1 | 1 | 55*
O=C(O)C1CCCCC1C(=O)Nc1nc(-c2cccs2)cs1 (stereo not given) | 1 | 1.2 | 1 | 1 | -18
COc1ccc(C2C=C(c3ccc(C)cc3)Nc3ncnn32)cc1 (stereo not given) | 34 | 0.7 | 0.7 | 1.3 | 28
CCN(CC)S(=O)(=O)c1cccc(NC(=O)COC(=O)c2ccc(Br)o2)c1 | 65* | 0.6 | 0.3 | 0.6 | 42
SMILES | CYP2C9 inhib | CYP2C19 act | CYP2C9 activ | PLAP act | CYP2C19 inh
N#Cc1ccc(-n2nccc2-c2cnc3n(c2=O)CCS3)cc1 | 24 | 0.1 | 0.8 | 0.8 | 92*
Cc1ccc(C(=O)N/C(=C\c2ccco2)C(=O)NCCCn2ccnc2)cc1C | 71* | 0.2 | 0.3 | 1.3 | 79*
CCOC(=O)c1c(NC(=O)CC)sc(C(=O)N2CCCCC2)c1C | 57* | 0.3 | 0.4 | 1.9 | 75*
Cc1nn(Cc2ccccc2)c(C)c1CCC(=O)O | -4 | 1 | 1 | 1.1 | 5
N#Cc1c(-c2ccccc2)ccn(Cc2ccc(Cl)cc2)c1=O | 54* | 0.6 | 0.5 | 0.8 | 36
COc1ccc(N2C(=O)C(Cl)=C(NCc3ccccc3)C2=O)cc1 | 96* | 0 | 0 | 1 | 99*
COc1cc(C(c2c(C)[nH][nH]c2=O)c2c(C)[nH][nH]c2=O)ccc1OS(=O)(=O)c1ccc(C)cc1 | 66* | 0.2 | 0.3 | 2.9* | 85*
COc1cc(CNCCO)ccc1OCC(=O)Nc1ccc(Br)cc1 | 14 | 0.8 | 0.9 | 1.2 | 19
O=C(CNC(=O)C1CCCCC1)Nc1cc(Cl)cc(Cl)c1 | 25 | 0.4 | 0.8 | 1 | 61*
COCCOC(=O)c1[nH]c2c(c1C)C(=O)CC(c1ccc(F)cc1)C2 (stereo not given) | 98* | 0.2 | 0 | 0.8 | 83*
